Test results taken from the supplement of paper PMC8975748.
Structures can show the parent of a compound that is named as a salt. ± gives the standard deviation of the averaged measurements.

Key:
[1] = test system: Saccharomyces cerevisiae BY4741 SeMeCo community; test: mean cell size (pixel area) (pixels); higher = larger cells; settings: 10 µM; 24 h; SM minimal medium
Summary of the method: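 Mean cell pixel area per well was measured in a four-plasmid fluorescent community of Saccharomyces cerevisiae BY4741, where every plasmid complements one auxotrophy and carries a fluorescent marker. Cells from an overnight preculture at OD600 = 1.0 were diluted to OD600 = 0.3 and dispensed at 70 µl into 384-well plates acoustically predosed with drug to a final 10 µM in SM medium. Incubation lasted 24 h, followed by paraformaldehyde fixation, automated confocal imaging and analysis in Harmony. Reported figures are averaged over 3 replicates. Same SeMeCo high-content imaging drug screen: Selleck FDA-approved drugs at 10 µM, 24 h in SM medium, 384-well plates, 3 replicates.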

[2] = test system: Saccharomyces cerevisiae BY4741 SeMeCo community; test: z-score of prototroph abundance vs DMSO median; higher = larger share of this subpopulation than in DMSO controls; settings: 10 µM; 24 h; SM minimal medium; subpopulation (auxotrophy): Prototroph
Summary of the method: (§1)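 Cells of a Saccharomyces cerevisiae BY4741 community, carrying four plasmids that each restored one auxotrophy and encoded a distinct fluorescent protein, were pre-grown overnight to OD600 1.0 and diluted to 0.3. A 70 µl volume was added to 384-well plates acoustically predosed with library drugs (10 µM final) and grown 24 h in minimal SM medium. After paraformaldehyde fixation, automated confocal microscopy was used, with single-auxotroph fluorescent strains for thresholds and autofluorescence correction. The abundance of each subpopulation was scored as a z-score against the vehicle-well median.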

[3] = test system: Saccharomyces cerevisiae BY4741 SeMeCo community; test: z-score of subpopulation abundance vs DMSO median, subpopulation auxotrophic for M; higher = larger share of this subpopulation than in DMSO controls; settings: 10 µM; 24 h; SM minimal medium; subpopulation (auxotrophy): M
Summary of the method: as §1

[4] = test system: Saccharomyces cerevisiae BY4741 SeMeCo community; test: z-score of subpopulation abundance vs DMSO median, subpopulation auxotrophic for L; higher = larger share of this subpopulation than in DMSO controls; settings: 10 µM; 24 h; SM minimal medium; subpopulation (auxotrophy): L
Summary of the method: as §1

[5] = test system: Saccharomyces cerevisiae BY4741 SeMeCo community; test: z-score of subpopulation abundance vs DMSO median, subpopulation auxotrophic for U; higher = larger share of this subpopulation than in DMSO controls; settings: 10 µM; 24 h; SM minimal medium; subpopulation (auxotrophy): U
Summary of the method: as §1

[6] = test system: Saccharomyces cerevisiae BY4741 SeMeCo community; test: z-score of subpopulation abundance vs DMSO median, subpopulation auxotrophic for H; higher = larger share of this subpopulation than in DMSO controls; settings: 10 µM; 24 h; SM minimal medium; subpopulation (auxotrophy): H
Summary of the method: as §1

[7] = test system: Saccharomyces cerevisiae BY4741 SeMeCo community; test: z-score of subpopulation abundance vs DMSO median, subpopulation auxotrophic for LU; higher = larger share of this subpopulation than in DMSO controls; settings: 10 µM; 24 h; SM minimal medium; subpopulation (auxotrophy): LU
Summary of the method: as §1

[8] = test system: Saccharomyces cerevisiae BY4741 SeMeCo community; test: z-score of subpopulation abundance vs DMSO median, subpopulation auxotrophic for LM; higher = larger share of this subpopulation than in DMSO controls; settings: 10 µM; 24 h; SM minimal medium; subpopulation (auxotrophy): LM
Summary of the method: as §1

[9] = test system: Saccharomyces cerevisiae BY4741 SeMeCo community; test: z-score of subpopulation abundance vs DMSO median, subpopulation auxotrophic for HM; higher = larger share of this subpopulation than in DMSO controls; settings: 10 µM; 24 h; SM minimal medium; subpopulation (auxotrophy): HM
Summary of the method: as §1

[10] = test system: Saccharomyces cerevisiae BY4741 SeMeCo community; test: z-score of subpopulation abundance vs DMSO median, subpopulation auxotrophic for HU; higher = larger share of this subpopulation than in DMSO controls; settings: 10 µM; 24 h; SM minimal medium; subpopulation (auxotrophy): HU
Summary of the method: as §1

[11] = test system: Saccharomyces cerevisiae BY4741 SeMeCo community; test: z-score of subpopulation abundance vs DMSO median, subpopulation auxotrophic for UM; higher = larger share of this subpopulation than in DMSO controls; settings: 10 µM; 24 h; SM minimal medium; subpopulation (auxotrophy): UM
Summary of the method: as §1

[12] = test system: Saccharomyces cerevisiae BY4741 SeMeCo community; test: z-score of subpopulation abundance vs DMSO median, subpopulation auxotrophic for HL; higher = larger share of this subpopulation than in DMSO controls; settings: 10 µM; 24 h; SM minimal medium; subpopulation (auxotrophy): HL
Summary of the method: as §1

[13] = test system: Saccharomyces cerevisiae BY4741 SeMeCo community; test: z-score of subpopulation abundance vs DMSO median, subpopulation auxotrophic for HLU; higher = larger share of this subpopulation than in DMSO controls; settings: 10 µM; 24 h; SM minimal medium; subpopulation (auxotrophy): HLU
Summary of the method: as §1

[14] = test system: Saccharomyces cerevisiae BY4741 SeMeCo community; test: z-score of subpopulation abundance vs DMSO median, subpopulation auxotrophic for HLM; higher = larger share of this subpopulation than in DMSO controls; settings: 10 µM; 24 h; SM minimal medium; subpopulation (auxotrophy): HLM
Summary of the method: as §1

[15] = test system: Saccharomyces cerevisiae BY4741 SeMeCo community; test: z-score of subpopulation abundance vs DMSO median, subpopulation auxotrophic for HUM; higher = larger share of this subpopulation than in DMSO controls; settings: 10 µM; 24 h; SM minimal medium; subpopulation (auxotrophy): HUM
Summary of the method: as §1

[16] = test system: Saccharomyces cerevisiae BY4741 SeMeCo community; test: z-score of subpopulation abundance vs DMSO median, subpopulation auxotrophic for HLUM; higher = larger share of this subpopulation than in DMSO controls; settings: 10 µM; 24 h; SM minimal medium; subpopulation (auxotrophy): HLUM
Summary of the method: as §1

[17] = test system: Saccharomyces cerevisiae BY4741 SeMeCo community; test: z-score of subpopulation abundance vs DMSO median, subpopulation auxotrophic for LUM; higher = larger share of this subpopulation than in DMSO controls; settings: 10 µM; 24 h; SM minimal medium; subpopulation (auxotrophy): LUM
Summary of the method: as §1

SMILES | mean cell size [1] | z-score of prototroph abundance [2] | z-score of subpopulation abundance [3] | z-score of subpopulation abundance [4] | z-score of subpopulation abundance [5] | z-score of subpopulation abundance [6] | z-score of subpopulation abundance [7] | z-score of subpopulation abundance [8] | z-score of subpopulation abundance [9] | z-score of subpopulation abundance [10] | z-score of subpopulation abundance [11] | z-score of subpopulation abundance [12] | z-score of subpopulation abundance [13] | z-score of subpopulation abundance [14] | z-score of subpopulation abundance [15] | z-score of subpopulation abundance [16] | z-score of subpopulation abundance [17]
O=C(O)CCNC(=O)c1ccccc1 [Betamipron] | 12.6 ± 0.21 | -0.09 | 0.51 | -1.22 | 0.99 | -0.34 | -0.21 | -0.71 | -0.4 | 0.19 | 0.43 | -0.92 | -1 | -1.05 | -0.33 | -0.5 | –
NS(=O)(=O)Cc1noc2ccccc12 [Zonisamide] | 12.4 ± 0.24 | -0.82 | 0.41 | 1.91 | -0.42 | – | 0.73 | 1.13 | 0.69 | – | -0.04 | – | 1.02 | 1.38 | 0.45 | 1.75 | 1.7
O=C1c2c(O)ccc(O)c2C(=O)c2c(NCCNCCO)ccc(NCCNCCO)c21 [Mitoxantrone 2HCl] | 12.9 ± 0.15 | -2.59 | -14 | 5.53 | -1.69 | – | 3.06 | -5.45 | -7.73 | 26.5 | -8.31 | 20.9 | 54.8 | -2.5 | -6.42 | -2.13 | –
NC(=O)c1cnccn1 [Pyrazinamide] | 12.6 ± 0.23 | -0.04 | 0.41 | -1.21 | – | -0.45 | 0.31 | -0.13 | -0.55 | -0.29 | 1.23 | -0.42 | -0.7 | -0.57 | 0.08 | -0.48 | -0.08
CS(=O)(=O)c1ccc([C@@H](O)[C@@H](CF)NC(=O)C(Cl)Cl)cc1 [Florfenicol] | 12.4 ± 0.26 | 0.5 | -1.1 | -0.16 | – | -0.98 | -0.09 | -0.75 | -1.52 | 0 | -0.38 | -0.56 | -0.45 | -0.4 | -0.98 | -0.14 | -0.3
CCCN[C@H]1CCc2nc(N)sc2C1 [Pramipexole dihydrochloride] | 12.3 ± 0.17 | 0.25 | -0.32 | -0.42 | – | -0.35 | -0.61 | -0.39 | -0.31 | 0 | – | 0.19 | -0.24 | -0.79 | 0.52 | 0 | -0.25
C#C[C@]1(O)CC[C@H]2[C@@H]3CCC4=CC(=O)CC[C@@H]4[C@H]3CC[C@@]21CC [Levonorgestrel] | 12.4 ± 0.16 | 0.69 | -0.18 | -0.24 | 0.3 | – | -0.04 | -0.89 | -0.99 | – | – | – | 0.05 | -0.96 | -0.08 | -0.86 | -0.68
